Experimental data reported in PubChem BioAssay AID1979 (Broad Institute, 2009).
Screen size: about 300,000 compounds; about 1,700 (0.57%) were called active. Roughly 2% stayed inconclusive and do not appear here. Many of the other results were omitted from the sample, so actives are more common in it than they were. Unmarked numbers belong to inactive results.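 The calls were made as follows: active = growth inhibition above about 58% in most replicates (limit read from the data, passing the limit was not always enough); inconclusive = exactly half the replicates above a set limit; inactive = most replicates below a set limit.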

Assay: Candida growth reduction under fluconazole – CaCi-2 strain, Alamar Blue fluorescence, primary screen (AID 1979);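 also: all wells also contain fluconazole at 8 µg/ml as a sub-toxic cotreatment; 0% = median of DMSO wells and 100% = median of geldanamycin control wells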
Settings: C. albicans CaCi-2 (fluconazole-resistant clinical isolate) + fluconazole, 48 h, active compounds read high, concentration not given here

Row | Structure (SMILES) | growth inhibition
1 | O=C(Cc1ccccc1)N1CCN(C2CCCCCC2)CC1 | -12%
2 | Cc1cc2ccccn2c1C(C[N+](=O)[O-])c1c(F)cccc1Cl (stereo not given) | 88.5% (active)
3 | C/C(=N/O)c1ccc2ccc3ccccc3c2c1 | -4.17%
4 | CC1=CC(=Cc2sc3ccccc3[n+]2C)C=C(C)O1 | 103% (active)
5 | Cc1cccc(-n2c(O)c(C=Nc3ccccc3N)c(=O)[nH]c2=O)c1 | 103% (active)
6 | Cc1cccc(-n2c(O)c(C=NC34CN5CN(CN(C5)C3)C4)c(=O)[nH]c2=O)c1 | -4%
7 | Cc1cccc(-n2c(O)c(/C=N/N3CCOCC3)c(=O)[nH]c2=S)c1 | 12.2%
8 | COc1ccccc1NC(=O)N1C[C@@H]2C[C@@H](C1)c1cccc(=O)n1C2 | 7.25%
9 | CC1=C(C(=O)Nc2ccccc2)SCCO1 | 0.0228%
10 | CNCC(O)c1cc(F)c(OCc2ccccc2)c(OCc2ccccc2)c1F (stereo not given) | -32.5%
11 | CC(C)(C)c1ccc(OC(=O)N2CCCCC2)cc1 | 11.1%
12 | COc1ccccc1C1=NCc2nnc(CSC)n2-c2ccc(Cl)cc21 | 2.88%
13 | COc1ccc(S(=O)(=O)NCc2ccc(C(=O)N3CCC4(CC3)OCCO4)cc2)cc1 | -9.32%
14 | C=CCN1C(=O)NC(=O)/C(=C/c2ccc(OCC(=O)Nc3ccc(C)cc3)cc2)C1=O | -16.2%
15 | Cc1nn(-c2ccccc2)c(C)c1NC(=O)COC(=O)Cc1ccccc1 | -2.49%
